Measured values from the supplement of paper PMC3334620.
Over roughly 33,000 sequences, “E-score (-0.5 to 0.5)” has its median near -0.0034; the highest 2% begin near 0.25. This is one part of a sample in which the highest values are shown more often than they occur.

The sequences below were run against T1, Yap3 (UniProt P38749) (assay: PBM E-score (8-mer binding enrichment) (E-score (-0.5 to 0.5)); higher = stronger / more preferred TF binding). Conditions: protein concentration: 100 nM; construct: GST-full length.
T1 sequence: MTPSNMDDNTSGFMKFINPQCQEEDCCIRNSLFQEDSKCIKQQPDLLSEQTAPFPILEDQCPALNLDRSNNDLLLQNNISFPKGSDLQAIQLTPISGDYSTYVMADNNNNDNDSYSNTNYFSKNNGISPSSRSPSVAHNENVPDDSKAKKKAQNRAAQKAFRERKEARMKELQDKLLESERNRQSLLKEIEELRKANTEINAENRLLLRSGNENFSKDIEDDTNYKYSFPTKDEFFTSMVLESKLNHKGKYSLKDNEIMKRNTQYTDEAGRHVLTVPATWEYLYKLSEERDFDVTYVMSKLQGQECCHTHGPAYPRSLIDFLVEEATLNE
Protocol: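 Universal 'all 10-mer' protein binding microarrays (Agilent AMADID 015681) probed with GST-tagged S. cerevisiae TFs (full-length or DBD) made by in vitro transcription/translation (PURExpress), about 100-200 nM. Bound TF was detected with fluorescent anti-GST. Each ungapped 8-mer (which stands for itself and its reverse complement) is scored by the PBM enrichment score (E-score), a modified Wilcoxon-Mann-Whitney statistic from -0.5 to +0.5, computed with the Universal PBM Analysis Suite. Scale: above 0.35 generally sequence-specific binding.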

Row | Sequence | PBM E-score
1 | ATTAGTCA | 0.42
2 | CTGAGAAA | 0.0446
3 | AGAAATTG | 0.266
4 | AACAAGGG | -0.0929
5 | TTATATAA | 0.418
6 | CATTGGTA | 0.0377
7 | ATTTTACG | 0.309
8 | AAAGTGCT | 0.0686
9 | ACGAAAAA | 0.0676
10 | AAATAATG | 0.24
11 | CGCTCGAG | 0.0723
12 | GTAGAGAA | 0.0971
13 | ACAGACAC | -0.0498
14 | AATCCTCC | -0.0151
15 | AGTGAGTG | -0.0641
16 | AATGCATA | 0.0923
17 | TTACGGAA | 0.266
18 | AATTGGGC | 0.0215
19 | AGAATTTC | -0.00706
20 | TCGCGCCA | -0.0451
21 | ATTGAAAA | 0.266
22 | AGACATAT | 0.185

Row | Sequence | PBM E-score
23 | AACTAGCT | -0.0564
24 | CTGACACC | -0.174
25 | CTTATAAA | 0.187
26 | CCGCCAGC | -0.196
27 | ACACATAG | -0.0796
28 | GTCTTGAA | 0.0256
29 | ATATTTTC | 0.261
30 | AAAAATAC | 0.14
31 | CAGTTTGC | 0.124
32 | AGCGAGCC | -0.122
33 | AAAGAAAG | 0.231
34 | CAAATCCA | 0.151
35 | TTATTAAA | 0.34
36 | GTGTATTA | 0.338
37 | AATAATTG | 0.203
38 | AGTTGTTA | 0.114
39 | AGCCCACA | -0.117
40 | CTATACTA | 0.16
41 | GTAATAGA | 0.223
42 | CAACCGCC | -0.103
43 | AGCTGTAA | 0.0402
44 | AATATCAC | 0.222

Row | Sequence | PBM E-score
45 | ACGCGCAC | -0.015
46 | ATTAGTCG | 0.12
47 | CCACTTAC | 0.257
48 | GTGGTAAA | -0.0974
49 | AACCACCG | -0.0601
50 | ACATAATC | 0.293
51 | CATTATCG | 0.129
52 | TACGAAAA | 0.144
53 | ATACATCA | 0.207
54 | ATTTTTTA | 0.255
55 | GATGAGAA | 0.0962
56 | GAATGTAA | 0.221
57 | GCGTTAGA | 0.0241
58 | AAATTAAA | 0.319
59 | GTAGTTAA | 0.142
60 | CGGAGCAG | -0.191
61 | TAAGTAGA | 0.109
62 | AGATTACG | 0.213
63 | AAACTAAT | 0.272
64 | GATAACAA | 0.0894
65 | AACCATAC | 0.0832
66 | AGAACGCC | -0.109

Row | Sequence | PBM E-score
67 | CTGTACGA | 0.0353
68 | CGTAATCC | 0.285
69 | ATACAGAT | 0.11
70 | ACATATAT | 0.123
71 | CCAACTCC | 0.117
72 | TAAGGCAA | 0.0224
73 | GAAATTCC | 0.0452
74 | AAGTAAAG | 0.103
75 | AGTAATTG | 0.164
76 | ATATCTCA | 0.268
77 | ATGTAATG | 0.151
78 | GATTAATA | 0.367
79 | AACTATTC | 0.125
80 | GCGTAAAA | 0.231
81 | AAATTAAC | 0.136
82 | TCTGGCCA | -0.0631
83 | AGACTTCC | -0.161
84 | TGAGTCAA | 0.0132
85 | GCTCTCCA | -0.215
86 | CGGATAGC | 0.052
